Measurements from PubChem BioAssay AID488890 (Southern Research Specialized Biocontainment Screening …, 2010).
Among all 320,000 compounds or so, about 1,300 (0.41%) were called active. About 3% were inconclusive and are not listed. How the calls were made is not given here. Only a sample is shown. Measured potencies and affinities stand elsewhere.

Assay: growth inhibition of non-replicating M. tuberculosis (AID 488890);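 further: plate controls were DMSO cells for no effect and high antibiotic wells for full effect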
Details: Mycobacterium tuberculosis non-replicating, at 25 µM, stronger effect = higher value

| SMILES | inhibition |
| --- | --- |
| CC1CCC(NC(=O)CN2CCN(S(=O)(=O)c3cccs3)CC2)CC1 (stereo not given) | 1.37% |
| Cc1nc2c(-c3ccc(F)cc3)c(C)nn2c(N2CCOCC2)c1C | 40.1% |
| O=C(O)CSc1nnc(-c2ccc(Cl)cc2Cl)n1Cc1ccccc1 | -8.24% |
| O=C(NC1CCCCC1)C(c1cccs1)N(C(=O)C(F)(F)F)c1ccccc1 (stereo not given) | 14.2% |
| Cc1cc(C(=O)NNc2ccc(F)cc2)no1 | 57.1% |
| Cc1cc(C(=O)NNC(=O)Nc2ccc(Cl)cc2)no1 | -6.49% |
| Cc1ccc(C)c(C(=O)CCC(=O)Nc2ccc(F)cc2)c1 | 40% |
| CC(C)OCC(O)CS(=O)(=O)Cc1ccccc1 (stereo not given) | -5.18% |
| O=C(c1cccnc1)N1CCC(Oc2ccc(C(=O)N3CCCC(O)C3)cc2)CC1 (stereo not given) | -34.2% |
| CSc1nc(Cl)cc(=O)[nH]1 | 6.5% |
| CSc1cc(C)[nH]c(=O)n1 | -1.97% |
| O=C(NCC(c1ccco1)N1CCc2ccccc21)c1ccccc1Br (stereo not given) | 11.1% |
| O=C(Nc1nc2ccccc2n1Cc1ccc(Cl)cc1)c1ccco1 | -7.17% |
| CC(=O)NCCCc1nc2ccccc2n1Cc1ccc(C)cc1 | 1.78% |
| CC(=O)NCCc1nc2ccccc2n1Cc1ccc(Cl)cc1 | 0.72% |
| Cc1ccc(Cn2c(NS(=O)(=O)c3ccccc3)nc3ccccc32)cc1 | -3.28% |
| CC(=O)Nc1ccc(-c2nc3cc(Cl)ccc3o2)cc1 | 49.8% |
| CC/C(=N\NC(N)=O)c1c(O)[nH]c(=O)[nH]c1=O | -25.7% |
| C/C(Cn1nnc([N+](=O)[O-])n1)=N\NC(=O)c1ccc(C)cc1 | 55.5% |
| C/C(Cn1nnc([N+](=O)[O-])n1)=N\NC(=O)c1ccc(O)cc1 | 54.4% |
| Cc1nc2c(sc3nc4c(cc32)COC(C)(C)C4)c(=O)n1Cc1ccccc1 | 8.21% |
| CCNC(=O)OCC12CC3CC(CC(C3)C1)C2 | 77% |
| CCCNC(=O)OCCC12CC3CC(CC(C3)C1)C2 | 69.4% |

| SMILES | inhibition |
| --- | --- |
| COc1ccc(Cl)c2sc(N(CCN(C)C)C(=O)CCS(=O)(=O)c3ccc(C)cc3)nc12 | 26.4% |
| O=C(NCC1CCCN(C(=O)c2cccnc2)C1)c1ccc(-c2ccccc2)cc1 (stereo not given) | -2.83% |
| O=[N+]([O-])c1ccc(Nc2ccc(Cl)cc2)nc1 | 16.9% |
| O=C(O)c1ccc(Nc2ncc([N+](=O)[O-])cc2[N+](=O)[O-])cc1 | 5.68% |
| COc1ccc(CCNC(=O)c2ccc(S(=O)(=O)N(C)c3ccccc3)cc2)cc1OC | -1.9% |
| O=C(CC1CCCC1)Nc1cc(C(F)(F)F)ccc1-n1cncn1 | 12.3% |
| c1ccc(Nc2ccccn2)nc1 | 3.72% |
| c1ccc(Nc2ccccc2Nc2ccccn2)nc1 | 0.46% |
| Cc1ccccc1Cn1nnc(C(=O)Nc2cccc(C)c2C)c1N | 26% |
| Cc1cccc(NC(=O)c2cccc(Cn3cc(Br)c([N+](=O)[O-])n3)c2)c1C | -0.16% |
| Cc1cccc(NC(=O)c2ccco2)c1C | -14.2% |
| O=C(NCc1cccnc1)c1ccc([N+](=O)[O-])o1 | 62.8% |
| COc1ccccc1NC(=O)c1ccc(-c2ccccc2[N+](=O)[O-])o1 | 25% |
| Cc1cccc(NC(=O)COC(=O)c2ccc([N+](=O)[O-])o2)c1C | 61.9% |
| COc1cc(NC(=O)c2ccc([N+](=O)[O-])o2)ccc1NC(=O)c1ccco1 | 66.5% |
| Cc1ccc(CNC(=O)c2ccc(Br)o2)cc1 | 71.9% |
| O=C(NCc1ccccc1)c1cc[n+](Cc2ccccc2)cc1 | -1.18% |
| Cc1ccc(C(C)(C)NC(=O)C2CCC(=O)N(C3CCCCCC3)C2)cc1 (stereo not given) | 8.48% |
| Cc1ccccc1CC(=O)N1CCN(S(=O)(=O)c2cccs2)CC1 | -18.2% |
| O=C(Cc1ccccc1)NC(c1ccco1)c1c(O)ccc2ccccc12 (stereo not given) | 11.6% |
| O=C(NCc1ccccc1)C1=C[C@@H](c2csc3ccccc23)C[C@@H](OCCCCO)O1 | -6.19% |
| NC(=O)c1cc(S(=O)(=O)N2CC=C(c3ccccc3)CC2)cs1 | -1.59% |
| N#CCc1ccc(NC(=O)CSc2nnc(C3CC3)n2C2CC2)cc1 | -7.07% |

| SMILES | inhibition |
| --- | --- |
| CC(=O)OCC(=O)Nc1ccc(SC(F)F)cc1 | -17.3% |
| COc1ccc(CNC(=O)N2CCN(c3cccc(C)c3C)CC2)cc1OC | 47.1% |
| Cc1ccc2nc(-c3ccncc3)cc(C(=O)N3CCC4(CC3)OCCO4)c2c1 | 8.38% |
| O=C(CSc1ncn(-c2ccccc2)n1)Nc1nccs1 | 12.5% |
| Cc1cc(OC2CCCCC2)nc(-c2ccccc2O)n1 | 0.01% |
| C=C1CCC[C@]2(C)C[C@H]3OC(=O)C(CNC(CC)CO)[C@H]3CC12 (stereo not given in full) | 34.3% |
| O=C(Nc1nccs1)c1ccc(N2C(=O)C3CCCCC3C2=O)cc1 (stereo not given) | 6.17% |
| O=C(NC12CC3CC(CC(C3)C1)C2)c1ccc(-c2ccc(Cl)cc2)o1 | 64.3% |
| O=C(COC(=O)c1ccc([N+](=O)[O-])o1)Nc1cccc2ccccc12 | 71.3% |
| O=C(Nc1cccc(NC(=O)c2ccccc2Cl)c1)c1ccc([N+](=O)[O-])o1 | 8.06% |
| O=C(NC12CC3CC(CC(C3)C1)C2)c1ccc([N+](=O)[O-])cc1 | 74.3% |
| Cc1c([N+](=O)[O-])cc(C(=O)Nc2ccc(Cc3ccncc3)cc2)cc1[N+](=O)[O-] | 59.9% |
| Cc1cc(C)nc(NC(=O)c2ccc([N+](=O)[O-])o2)n1 | 70.5% |
| Cc1ccc(C(=O)Nc2cccc3ccccc23)o1 | 26.4% |
| O=C(Nc1ccc(Cc2ccncc2)cc1)c1ccc(Br)o1 | -2.73% |
| O=C(NCCCN1CCN(CCCNC(=O)c2cccc(Cl)c2)CC1)c1cccc(Cl)c1 | 43.3% |
| CCOc1ccc(NC(=O)CN(C)C(=O)c2ccc(C)o2)cc1OCC | -1.16% |
| Cc1ccc(-c2cc(C(=O)Nc3cccnc3)[nH]n2)c(O)c1C | 3.48% |
| CC(C)NC(=O)CCn1nc(-c2ccc(Cl)cc2)c2ccccc2c1=O | 10% |
| FC(F)(F)c1cc(-c2ccco2)nc(N2CCN(c3ccccc3)CC2)n1 | -1.1% |
| O=C(CCNC(=O)c1ccc(Br)cc1)NCc1ccco1 | 6.14% |
| CC(=O)c1cccc(S(=O)(=O)NCCC(=O)O)c1 | -0.2% |
| Cc1cc(C)c2nc(NC(=O)c3ccc([N+](=O)[O-])o3)sc2c1 | 62.3% |

| SMILES | inhibition |
| --- | --- |
| NS(=O)(=O)c1ccc(O)c(NC(=O)c2ccc([N+](=O)[O-])o2)c1 | 76.7% |
| O=C(Nc1ccccc1N1CCOCC1)c1ccc([N+](=O)[O-])o1 | 67.3% |
| CN1CCN(c2ccccc2NC(=O)c2ccc([N+](=O)[O-])o2)CC1 | 44.3% |
| CCn1ncc(Br)c1C(=O)Nc1cc(C)cc(C)c1 | -11% |
| C=C1CCC2[C@](C)(CO)[C@H](O)CC[C@@]2(C)[C@@H]1/C=C/C1=CCOC1=O (stereo not given in full) | -9.71% |
| CC(C)c1ccc(C(C(=O)NC2CCCC2)N(C(=O)CNC(=O)c2ccco2)c2cccnc2)cc1 (stereo not given) | -5.98% |
| O=C(NS(=O)(=O)Nc1ccccc1)C1=C(N2CCCC2)COC1=O | 12.7% |
| CCOC(=O)N1CCN(C(=O)CSc2nc3c([nH]c4ccccc43)c(=O)n2CCOC)CC1 | -12.8% |
| COC(=O)c1nn(-c2cccc(C)c2)c2nnc(Cc3ccc(C)cc3)c(=O)n12 | -0.72% |
| COc1ccc(NC(=O)N2CCCC2C(=O)NC2CCCC2)cc1 (stereo not given) | -20.1% |
| COc1cccc2c1OCC(C(=O)O)C2 (stereo not given) | -4.89% |
| COc1ccccc1N1CCN(C(=O)C2CC=CCC2C(=O)O)CC1 (stereo not given) | -0.47% |
| CCOC(=O)C1CCN(C(=O)c2ccc3c(=O)n4c(nc3c2)CCCCC4)CC1 | -14.7% |
| Cn1nc(-c2ccccc2)c(/C=N/O)c1Cl | -12.1% |
| O=Nc1c(-c2ccccc2)[nH]n(-c2ccccc2)c1=O | 63% |
| Cc1sc2ncnc(N3CCCCC3C)c2c1C (stereo not given) | 32.6% |
| CCOc1ccc(S(=O)(=O)N2CCCC(C(=O)NCc3ccccc3)C2)cc1 (stereo not given) | -11.6% |
| CN(C)C=NC(=O)c1cn(-c2ccc(F)cc2)c(=O)c2ccccc12 | -9.03% |
| O=C(N/N=C/C=C/c1ccco1)c1cnccn1 | -12.5% |
| O=C(N/N=C/C=C/c1ccccc1[N+](=O)[O-])c1cccnc1 | -8% |
| O=C(N/N=C/C=C/c1ccccc1)c1cnccn1 | 15.9% |
| O=C(N/N=C/c1ccco1)c1ccncc1 | 54.4% |
| COc1ccccc1/C=C/C=N/NC(=O)c1ccccn1 | 70.9% |

| SMILES | inhibition |
| --- | --- |
| COc1ccccc1/C=C/C=N/NC(=O)c1cnccn1 | 5.21% |
| O=C(N/N=C/C=C\c1ccccc1[N+](=O)[O-])c1cccnc1 | -10.7% |
| O=C(N/N=C/C=C\c1ccccc1)c1cnccn1 | 11.4% |
| COc1ccc(CNC(=O)c2ccc[nH]2)cc1 | 34.3% |
| CC(=O)N1CCN(c2ccc(NC(=O)c3ccc4c(c3)OCCO4)cc2Cl)CC1 | 27.7% |
| Cc1cccc(OCC(=O)OC(C)C(=O)Nc2ccc(S(=O)(=O)N3CCCCC3)cc2)c1 (stereo not given) | 17.6% |
| C=C(C)CSc1nnc(-c2cc(OC)c(OC)c(OC)c2)n1N | -11% |
| COc1ccc(C2=NN(C(=O)CN3CCCC3)C(c3ccc(OC)cc3)C2)cc1 (stereo not given) | -5.46% |
| C/C(=N/NC(=O)c1ccncc1)c1ccccc1 | 49.1% |
| O=C(N/N=C/C=C/c1ccccc1)c1ccc(Br)cc1 | -16.8% |
| Cn1cc(C(=O)N/N=C/C=C/c2ccccc2)ccc1=O | -14.3% |
| O=C(N/N=C/c1ccncc1)c1ccccc1 | 67.6% |
| C/C=C/C=N\NC(=O)c1ccncc1 | 57.5% |
| O=C(O)CC/C(=N\NC(=O)c1ccncc1)c1ccccc1 | 37.3% |
| Cc1ccccc1N=C/C=C1/C=C(c2ccccc2)OC(C)(C)O1 | 32.8% |
| CC1(C)OC(c2ccccc2)=C/C(=C/C=Nc2ccccc2)O1 | 14.4% |
| CCCOc1ccc(Cc2c(O)nc(SC)[nH]c2=O)cc1 | 8.21% |
| CCC1(c2ccccc2)NC(=O)N(CC(=O)NC2CCCCCC2)C1=O (stereo not given) | 15.6% |
| CCOC(=O)c1nn(-c2ccc(Cl)cc2C)ccc1=O | -14.1% |
| Cc1c(C(=O)N(C)C)c2cc(Cl)ccc2n1O | 8.07% |
| Cc1ccccc1NC(=O)OCc1ccccc1 | 71.6% |
| COc1ccc(C(=O)COC(=O)c2ccc(-n3cnnn3)cc2)c(OC)c1 | -4.6% |
| COc1cccc(C(=O)Nc2ccccc2F)c1 | -15.1% |
